In PubChem BioAssay (NCI):
This is part of a sample that, as a whole, favours compounds with a hit. Of some 83,000 tested, about 20% had one in any assay.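 Plates (96-well) were seeded with cells, treated with compound at one concentration, and incubated for 48 hours before percent growth was determined.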 Unmarked numbers belong to inactive results. Active and inactive are the calls of the source. Rule for the calls: active = growth percent below 10; inactive = the rest.

test system: HL-60(TB) leukemia; test: NCI-60 one-dose screen, 48 h (100 = growth as untreated, 0 = no growth, -100 = all killed); settings: 10 µM unless noted

| SMILES | growth |
| --- | --- |
| C=CCOc1cccc(/C=C2\SC(=S)N(C3CC(=O)N(c4ccc(Br)cc4)C3=O)C2=O)c1 (centres undefined) | 108% |
| CCCCSC1=C(Cl)CN(c2ccccc2)C1=O | 105% |
| CO/N=C1\CCc2c(sc(NC(=O)c3cccc(C(F)(F)F)c3)c2C(N)=O)C1 | 70.3% |
| c1ccc(C(c2nc3ncncc3[nH]2)N2CSc3nc4ncncc4n3C2)cc1 (centres undefined) | 39.8% |
| NNC(=O)c1sc2nc(-c3cnccn3)cc(-c3cccs3)c2c1N | 105% |
| Cn1c(SCC(=O)c2ccc(Br)cc2)nc2ccccc2c1=O | 92.1% |
| CCS(=O)(=O)Nc1ccc(C(=O)CC2(O)C(=O)Nc3ccccc32)cc1 (centres undefined) | 102% |
| Cn1ccnc1C(=O)/C=C/c1ccc(C(=O)Nc2ccc(NC(=O)CCNC(=O)c3csc(Br)n3)cc2)cc1 | 41% |
| O=C(Nc1ccc(F)c(F)c1)c1cc(-c2ccc(F)cc2F)ccc1O | -30.8% (active) |
| CC(C)NC(=O)c1cc(-c2ccc(NC(=O)Nc3ccc(F)c(C(F)(F)F)c3)cc2)nc2cccnc12 | 109% |
| COc1ccccc1N1CCN(C2=NN=C(c3cccc(Cl)c3)c3ccccc3C2)CC1 | -55.5% (active) |
| CC(=O)OCCCCN1C=C/C(=C\C(=O)n2ccc3ccccc32)c2ccccc21 | 98.6% |
| CC(C)(C)c1ccc(C(=O)Nc2sc3c(c2C(N)=O)CCC(O)C3)cc1 (centres undefined) | 37.2% |
| O=C(CN1C(=O)S/C(=C\c2ccccc2)C1=O)Nc1ccc(C(=O)/C=C/c2cc3ccccc3nc2Cl)cc1 | 80.2% |
